Screening results as filed in PubChem.
MCF10A rereplic: induces DNA re-replication in MCF 10a normal breast cells | hit rate 2.9% among 350,000 | MCF 10A DNA re-replication, Hoechst nuclear intensity, 48 h | Potency, µM (top dose mostly 46.1 µM), without a hit: at the highest dose activity, positive = re-replication, most hits filed as activators; further: % of control where 0% means no effect; nearly all actives have a fitted effect of over 50% in size
SW480 rereplic: DNA re-replication induction in SW480 cells. AID 624297. SW480 DNA re-replication, Hoechst DNA content imaging, 48 h. hit rate 1.8% among 340,000. Potency, µM (titrated, usually from 46.1 µM), inactives show at the highest dose re-replication activation, most hits filed as activators; further: % of control where 0% means no effect; nearly all actives have a fitted effect of over 55% in size
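DNA re-replication was detected as more nuclei of elevated Hoechst intensity after 48 hr exposure to compound (23 nL pinned per well of 250 cells).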
KB-V1 cytotox: kills drug-selected multidrug resistant KB-V1 cells; KB-V1 MDR cells viability, CellTiter-Glo, 72 h; AID 1347076; hit rate 3.4% among 400,000; Potency, µM (doses to about 46.1 µM), most hits filed as cytotoxic; further: on the % scale 0 is the no-effect control and ±100 the full control effect; nearly all actives have a fitted effect of over 60% in size
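Cytotoxicity toward P-gp-expressing KB-V1 cells was determined as loss of CellTiter-Glo luminescence after 72 h at 37 degrees C. Compounds were tested in quantitative HTS format across a concentration range, with curves fitted to normalized data.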
RGS4 inhibitor: inhibitors of human regulator of G protein signaling 4 | hit rate 0.039% among 390,000 | Potency, µM (top dose mostly 114 µM), inactives show top-dose activity change, negative = inhibition, hits mostly inhibitors | P49798 | Transcreener GDP fluorescence polarization, RGS4-accelerated GTP hydrolysis; further: on the % scale 0 is the no-effect control and ±100 the full control effect; nearly all actives have a fitted effect of over 75% in size
Target sequence (P49798 whole entry, looked up): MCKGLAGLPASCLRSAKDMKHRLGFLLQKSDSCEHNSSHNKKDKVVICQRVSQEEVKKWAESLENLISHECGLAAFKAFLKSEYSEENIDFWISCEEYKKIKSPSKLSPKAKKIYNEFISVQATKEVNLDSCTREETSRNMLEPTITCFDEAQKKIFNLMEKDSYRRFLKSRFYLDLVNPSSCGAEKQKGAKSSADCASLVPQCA
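MLSMR compounds (23 nl, pin-transferred) preincubated 10 min at room temperature with a 500nM (2x) first reagent, then RGS4 at 900nM (2x) plus Transcreener GDP mix added; fluorescence polarization (620/688 nm) read before and after 90 min at 30 °C.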
TSG101-PTAP inh: blocks PTAP/TSG101 interaction to inhibit HIV-1 budding; Fluorescence polarization, FITC-PTAP peptide / Tsg101 binding; Q99816; 340,000 tested, under 10 active; Potency, µM (doses to about 115 µM), inactives show at the highest dose activity change, negative = inhibition, usual class: inhibitors; active means well fitted inhibition curve with a large enough effect in the main read-out, with a control signal flat, not every such curve was filed as active; inconclusive means small, poorly fitted or top-dose-only effect, or effect the other way, or a change in a side signal; inactive means no such curve, though single readings can be large or run the other way; further: % of control where 0% means no effect
Target sequence (Q99816 whole entry, looked up): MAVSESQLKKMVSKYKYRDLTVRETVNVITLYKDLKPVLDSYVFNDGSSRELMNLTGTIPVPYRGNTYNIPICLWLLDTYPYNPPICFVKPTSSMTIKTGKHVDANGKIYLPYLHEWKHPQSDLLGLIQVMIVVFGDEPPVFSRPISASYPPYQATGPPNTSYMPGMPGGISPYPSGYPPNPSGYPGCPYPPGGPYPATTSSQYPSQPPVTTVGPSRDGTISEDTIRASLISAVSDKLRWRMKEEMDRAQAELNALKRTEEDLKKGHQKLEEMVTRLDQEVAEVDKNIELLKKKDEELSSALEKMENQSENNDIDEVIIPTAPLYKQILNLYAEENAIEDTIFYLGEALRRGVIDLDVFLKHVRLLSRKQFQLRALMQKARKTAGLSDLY
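Compounds were pin-transferred onto Tsg101 binding domain (10 uM final) in HEPES pH 7.5 buffer, then FITC-PTAP peptide was added at 50 nM final. After 20 min at RT, polarization reported peptide displacement across a qHTS concentration series.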
KB-3-1 cytotox: kills parental KB-3-1 adenocarcinoma cells; Potency, µM (top dose mostly 46.1 µM), usual class: cytotoxic; hit rate 1.4% among 400,000; KB-3-1 viability, CellTiter-Glo ATP luminescence, 72 h; further: on the % scale 0 is the no-effect control and ±100 the full control effect; nearly all actives have a fitted effect of over 60% in size
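Luminescent ATP read-out (CellTiter-Glo) measures survival of drug-naive KB-3-1 cells after 72 h compound exposure at 37 °C. Titration series was screened from lowest to highest concentration, with DMSO vehicle plates as background controls.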
Starred values were filed as active, the others as inactive; i = inactive; ? = inconclusive; / = no result given; [ ] = remark or other dose. Only some compounds are listed: those with a hit (about 6.6% of all), similar ones and a draw of the others. Unless noted, the call rests on the fitted dose curve; in most records, active means well fitted curve in the direction sought with a large enough effect; inconclusive means small, poorly fitted or top-dose-only effect, or another doubt; inactive means no such curve, though single readings can be large; an effect the other way counts as inactive or inconclusive. Potency means the concentration at half of the fitted maximal effect.

SMILES	MCF10A rereplic	SW480 rereplic	KB-V1 cytotox	RGS4 inhibitor	TSG101-PTAP inh	KB-3-1 cytotox
CCOc1cc(CNc2ccc3c(c2)OCCO3)cc(Br)c1OCC(N)=O	1.6%	4.1%	i	3.3%	-2.4%	i
O=C(COc1ccccc1C(=O)Nc1cccc(F)c1)Nc1ccc(Br)cc1	/	/	i	/	/	?
O=C(CCCl)Nc1nnc(SCC(=O)NC2CCCC2)s1	18.4µM*	8.2µM*	i	-5.9%	-3.3%	i
O=c1c(S(=O)(=O)c2ccccc2)cn(Cc2ccc(F)cc2)c2cc(N3CCCCC3)c(F)cc12	/	/	i	-8.0%	/	i
CC(=O)Nc1ccc(Nc2ncnc3c2cnn3-c2cccc(C)c2)cc1	7.8%	-9.0%	16.4µM*	-8.4%	0.4%	i
O=C(O)c1ccc(Cn2cc(/C=C\[N+](=O)[O-])c3ccccc32)o1	-11.8%	0.6%	i	-32.6%	-6.8%	i
CCCCCCCCCCCCCCCCn1cc[n+](C)c1	20.6µM*	?	i	-25.0%	1.4%	4.11µM*
COc1ccc(OCC(O)CNC(=O)c2ccc(Br)cc2)cc1 (configuration not stated)	0.1%	-0.7%	4.11µM*	-11.6%	-2.8%	i
CCn1c(SCC(=O)Nc2nc3ccc(OC)cc3s2)nc2c1c(=O)n(C)c(=O)n2C	1.4%	2.2%	2.06µM*	0.2%	1.7%	i
OCCC1CN(Cc2cnc(-c3cccc4ccccc34)nc2)CCN1C1CCCCC1 (configuration not stated)	9.0%	1.84µM*	i	24.5%	0.1%	i
COc1ccc(-c2nnc(SCC(=O)Nc3cccc(C(F)(F)F)c3)s2)cc1	/	/	i	-16.8%	/	i
CN1CCN(c2ccc(CNC(=O)C3Cc4c(-c5ccc6c(c5)OCO6)ccnc4O3)cc2)CC1 (configuration not stated)	/	/	i	/	/	i
COc1ccc(NS(=O)(=O)c2ccc3[nH]c4c(c3c2)CCCC4)c(OC)c1	/	/	i	-19.0%	/	i
COc1cc(-c2nnc(COC(=O)C3c4ccccc4Oc4ccccc43)o2)cc(OC)c1OC	8.9%	-4.6%	i	-27.5%	-4.3%	i
Cc1nc(N2CCN(C(=O)c3ccco3)CC2)c2c3c(sc2n1)CCCC3	1.5%	-2.4%	20.6µM*	-4.8%	-5.8%	i
Oc1cc(CNCc2ccccc2)c(O)cc1CNCc1ccccc1	?	13µM*	i	?	-12.5%	i
O=C(c1cn(-c2ccccc2)nc1-c1ccc(Br)cc1)N1CCOCC1	5.1%	23.1µM*	?	-13.4%	0.3%	i
Cn1cnc2c(=O)oc3ccc(S(=O)(=O)Nc4ccc(F)cc4)cc3c21	/	/	?	-2.1%	/	i
Cn1nc(N)c2ncc(-c3ccc(Cl)cc3)nc21	/	/	7.31µM*	/	/	i
Cn1nnc2c(N3CCN(c4ccccc4Cl)CC3)ncnc21	/	/	i	2.0%	/	i
COc1ccc(NC(=O)c2cc(-c3ccccn3)nc3ccccc23)c(OC)c1	11.8%	1.4%	i	-16.5%	-4.3%	i
COc1ccc(C2CC(=O)Nc3c2c(=O)[nH]c2nc4ccccc4n32)cc1 (configuration not stated)	/	/	i	6.2%	/	?
CC1=C(c2ccc(C(C)C)cc2)S(=O)(=O)N=C1N1CCC(C(=O)NCc2ccccc2)CC1	/	/	?	-9.7%	/	i
Cc1ccc(C(=O)c2sc(Nc3ccccc3)c(S(=O)(=O)c3ccccc3)c2N)c(C)c1	/	/	?	-14.8%	/	i
O=C(Nc1cccc(S(=O)(=O)NC2=NCCC2)c1)c1cc(-c2ccco2)nc2ccccc12	0.1%	-73.1%	i	?	-7.9%	i
SMILES	MCF10A rereplic	SW480 rereplic	KB-V1 cytotox	RGS4 inhibitor	TSG101-PTAP inh	KB-3-1 cytotox
O=S(=O)(Nc1nc2ccccc2nc1N1CCN(c2ccccc2)CC1)c1ccc(F)cc1	15.2%	-695.4%	5.17µM*	-10.0%	-5.0%	?
CCCCCNc1nc(NCCCO)c(C#N)c2c1CN(C)CC2	-11.3%	-2.0%	?	3.3%	-3.1%	i
Cc1cccc(N/C(N)=N/c2nc(C)c(Cc3ccccc3)c(=O)[nH]2)c1	18.5%	-1.0%	i	5.4%	0.3%	20.6µM*
O=C(Nc1cccc(F)c1)N1CCc2nc(NCc3cccc(Oc4ccccc4)c3)ncc2C1	/	/	18.4µM*	/	/	?
CCOC(=O)c1cc2c(OC)ccc(OC)c2n1CC(=O)c1ccccc1	23.1µM*	?	i	16.6%	-4.4%	i
O=C(Nc1ccc(Cl)cc1)C1CCN(c2nc3ccccc3nc2C(F)(F)F)CC1	/	/	?	14.1%	/	i
COc1ccc(CCN(C)c2ncnc3sccc23)cc1OC	0.82µM*	?	i	4.9%	2.9%	i
COc1ccc(CNC(=O)C(C)Sc2nc3ccccc3c(=O)n2CC2CCCO2)cc1 (configuration not stated)	-1.7%	-3.2%	5.8µM*	-35.6%	-3.8%	i
O=C(C1CCC1)N1CCc2cc(S(=O)(=O)NCc3ccc(F)cc3)ccc21	/	/	i	-49.0%	/	i
Cc1cc(Br)ccc1NC(=O)CN(C)C(=O)CSC(=S)N1CCCC1	-2.1%	-4.5%	13µM*	?	-3.1%	i
CC1(C)CC(=O)C(C=Nc2ccccc2)=C(O)C1	2.4%	-3.8%	i	8.6%	-0.3%	i
Cc1sc2ncnc(SCC(=O)NNC(=O)COc3cccc4ccccc34)c2c1C	23.1µM*	?	?	-13.0%	0.5%	?
O=C(CC1C(=O)N(c2ccc(F)cc2)C(=O)N1Cc1ccc2c(c1)OCO2)Nc1ccc(Cl)cc1 (configuration not stated)	/	/	i	19.2%	/	i
COc1ccccc1Cn1c(C)c(C(=O)NCc2ccc3c(c2)OCCO3)sc1=O	/	/	?	/	/	i
COc1ccc(N(CC(O)Cn2c3ccccc3c3ccccc32)S(=O)(=O)c2ccccc2)cc1 (configuration not stated)	5.1%	?	23.1µM*	-16.7%	-2.5%	?
N#Cc1ncc(-c2ccc3c(c2)OCCOCCOCCOCCOCCO3)nc1C#N	4.4%	-2.5%	i	-9.5%	-2.2%	i
COc1cccc(C(=O)/C=C/Nc2ccc(NC(C)=O)cc2)c1	?	6.5%	i	-13.9%	1.5%	i
Cc1ccccc1NS(=O)(=O)c1cccc(-c2nnc(-c3ccccc3)o2)c1	13.8%	-18.4%	i	14.7%	-4.4%	i
CC(C)NC(=O)Cn1c(SCC(=O)N2CCCCCC2)nc2ccccc21	-5.4%	-6.1%	14.6µM*	14.6%	-6.8%	i
CCn1c(CN2CCN(c3ccc(Cl)cc3)CC2)nc2ccccc21	11.8%	-6.9%	?	-13.1%	-5.4%	?
